The text below walks through data of PubChem BioAssay (NCATS).

Results filed as inconclusive are left out. A number with no mark means an inactive call. Active and inactive are the calls of the source. Unless noted, calls come from the whole dose curve; as a rule, active = well fitted curve in the direction sought with a large enough effect; inconclusive = small, poorly fitted or top-dose-only effect, or another doubt; inactive = no such curve, though single readings can be large; an effect the other way counts as inactive or inconclusive.

The term viability denotes a read-out of living cells in per cent, often relative to untreated cells.

For assay [1], the target named is Aldehyde dehydrogenase, mitochondrial (Homo sapiens) (UniProt P05091). Briefly: qHTS for Inhibitors of the Aldehyde Dehydrogenase Family (ALDH2) Confirmatory screens (AID 2061303; active = well fitted inhibition curve with a large enough effect; title and protocol of this record describe different tests; note: nearly all actives have a fitted effect of over 45% in size; note: potency is the fitted concentration of half-maximal effect).
A short description of assay [2]: qHTS for Inhibitors of the Aldehyde Dehydrogenase Family (ALDH1A2, ALDH1A3, ALDH2, ALDH3A1) (AID 2061307). For Potency: test system not described further here; potency is the fitted concentration of half-maximal effect. Note: nearly all actives have a fitted effect of over 50% in size. A general note: qHTS replaces the single test concentration by a dilution series.
Assay [3] concerns the target Aldehyde dehydrogenase, mitochondrial (Homo sapiens) (UniProt P05091). Briefly: qHTS for Inhibitors of the Aldehyde Dehydrogenase Family (ALDH2) Primary screen (AID 2061308). Note: nearly all actives have a fitted effect of over 55% in size. Note: potency is the fitted concentration of half-maximal effect.
The target in assay [4] is Retinaldehyde dehydrogenase 3 (Homo sapiens) (UniProt P47895). In words: qHTS for Inhibitors of the Aldehyde Dehydrogenase Family (ALDH1A3) Confirmatory screens (AID 2061311). Note: nearly all actives have a fitted effect of over 60% in size. Note: potency is the fitted concentration of half-maximal effect.
The target is the same in assay [5]. Briefly: qHTS for Inhibitors of the Aldehyde Dehydrogenase Family (ALDH1A3) Validation screen (AID 2061312). Note: % is set by controls: 0 for no effect and ±100 for the full control effect; nearly all actives have a fitted effect of over 45% in size.
The target is the same in assay [6]. In words: qHTS for Inhibitors of the Aldehyde Dehydrogenase Family (ALDH1A3) Primary screen (AID 2061315).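 Note: plate controls were DMSO vehicle for no effect and reference inhibitor for full effect.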
The target in assay [7] is Retinal dehydrogenase 2 (Homo sapiens) (UniProt O94788). In words: qHTS for Inhibitors of the Aldehyde Dehydrogenase Family (ALDH1A2) Confirmation screens (AID 2061314). Note: nearly all actives have a fitted effect of over 65% in size. Note: potency is the fitted concentration of half-maximal effect.
For assay [8], the target named is Aldehyde dehydrogenase 1A1 (Homo sapiens) (UniProt P00352). In words: qHTS for Inhibitors of the Aldehyde Dehydrogenase Family (ALDH1A1) Confirmatory screens (AID 2061316). Note: nearly all actives have a fitted effect of over 65% in size. Note: potency is the fitted concentration of half-maximal effect.
The target of assay [9] is Aldehyde dehydrogenase, mitochondrial (Homo sapiens) (UniProt P05091). Briefly: qHTS for Inhibitors of the Aldehyde Dehydrogenase Family (ALDH2) Validation screens (AID 2061302; active = well fitted inhibition curve with a large enough effect; title and protocol of this record describe different tests;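 note: plate controls were DMSO vehicle for no effect and maximal DPI positive control response for full effect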).
Assay [10] can be described thus: BET inhibitor-based combinations targeting novel dependencies in MECOM-rearranged (r) AML: SET-2 cell line (AID 2202231).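 For viability: plate controls were DMSO treated cells for no effect and wells without cells for full effect.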 Note: nearly all actives have a fitted effect of over 35% in size. Note: potency is the fitted concentration of half-maximal effect. To be noted: SET-2 AML cells viability, CellTiter-Glo luminescence, 48 h; viability: stronger effect = lower value, concentration not given here. The procedure, abridged: (§1)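 Readout: CellTiter-Glo luminescence. Exposure: 48 h, 11 concentrations, 500 cells/well. Metric: AUC and within-line Z-AUC after DMSO/empty-well normalization.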

A short description of assay [11]: BET inhibitor-based combinations targeting novel dependencies in MECOM-rearranged (r) AML: OCI-AML3 cell line (AID 2202232). Note: potency is the fitted concentration of half-maximal effect; nearly all actives have a fitted effect of over 35% in size. To be noted: Potency: OCI-AML3 viability. In a few lines: as §1
The nature of assay [12]: BET inhibitor-based combinations targeting novel dependencies in MECOM-rearranged (r) AML: MV-4-11 cell line (AID 2202233). Note: nearly all actives have a fitted effect of over 45% in size. Note: potency is the fitted concentration of half-maximal effect. In a few lines:
(§2)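 Seeding density was 500 cells/well, and drug exposure lasted 48 hr under standard culture conditions. Read-out used CellTiter-Glo reagent with a 15 min room-temperature incubation before luminescence measurement; AUC and Z-AUC summarize the normalized responses.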

A short description of assay [13]: BET inhibitor-based combinations targeting novel dependencies in MECOM-rearranged (r) AML: UCSD-AML1 cell line (AID 2202235). Note: nearly all actives have a fitted effect of over 40% in size. Note: potency is the fitted concentration of half-maximal effect. In a few lines:
as §2

Assay [14] can be described thus: BET inhibitor-based combinations targeting novel dependencies in MECOM-rearranged (r) AML: AML-191 cell line (AID 2202236; note: nearly all actives have a fitted effect of over 35% in size; note: potency is the fitted concentration of half-maximal effect). In a few lines:
as §1

Assay [15] in a line: BET inhibitor-based combinations targeting novel dependencies in MECOM-rearranged (r) AML: AML-194 cell line (AID 2202237; note: nearly all actives have a fitted effect of over 40% in size; note: potency is the fitted concentration of half-maximal effect). The procedure, abridged: as §1
The nature of assay [16]: BET inhibitor-based combinations targeting novel dependencies in MECOM-rearranged (r) AML: HNT-34 cell line (AID 2202234).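 Note: plate controls were vehicle wells for no effect and cell-free wells for full effect; nearly all actives have a fitted effect of over 35% in size.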 In a few lines:
as §2

Take `Cc1cc(C(=O)CN2CCCC2)c(C)n1-c1ccc(F)cc1`: the Potency entry in assay [1], in assay [2], in assay [3], in assay [4], in [5] and in assay [6] was “inactive” each time.
Consider `N#Cc1c(-c2cccc(-c3no[n+]([O-])c3C#N)c2)no[n+]1[O-]`, for which the Potency in [1] was 1.27 µM (active); in assay [3], 0.282 µM (active); in assay [7], 1.27 µM (active); in assay [8], 12.7 µM (active). Further, the Potency result in assay [6] was “inactive”.
On to `C=C(C)[C@H]1Cc2c(ccc3c2O[C@@H]2COc4cc(OC)c(OC)cc4[C@@H]2C3=O)O1`, for which the Potency result in assay [9] is “inactive”. For the same molecule, the Potency was 1.18 µM (active) in [10]; 0.332 µM (active) in [11]; 0.417 µM (active) in assay [12]; 0.934 µM (active) in [13]; 0.934 µM (active) in assay [14]; 0.934 µM (active) in [15].
Take `C[C@@H]1Cc2c(Cl)cc(C(=O)N[C@@H](Cc3ccccc3)C(=O)O)c(O)c2C(=O)O1`: the Potency result in [1], in assay [2], in assay [3], in [7] and in assay [6] was “inactive” in each case.
For the molecule `CCOc1ccc(CCNC(=O)c2cc3ccncc3n2Cc2cccc(C)n2)cc1OCC`, the Potency entry in assay [2], in [3], in assay [6] and in assay [8] was “inactive” each time.
With `O=c1[nH]c(CN2CCNCC2)nc2ccccc12`, in assay [2], the Potency result is “inactive”.
Turning to `CCC1(c2ccc(N)cc2)CCC(=O)NC1=O` (centres undefined), the Potency entry in assay [9], in assay [5], in assay [12], in [13] and in [15] was “inactive” in each case. Also, the viability in [10] is 114%.
As to `O=S(=O)(Nc1ccc(-c2ccccc2)cc1)c1ccc(NCc2cccc(Cl)c2O)cc1`, the Potency in assay [2] and in assay [7] was 25.2 µM (active) in each case. Besides, the Potency entry in [6] was “inactive”.
As for `CC(=O)c1cccc(N=[N+]=[N-])c1`, the Potency result in assay [2] was “inactive”.
As for `O=[N+]([O-])/C=C/c1ccc2c(c1)OCO2`, the Potency in assay [2] was 5.01 µM (active); in [4], 15.8 µM (active); in assay [7], 35.5 µM (active); in assay [8], 3.57 µM (active). Also, the Potency result in assay [5] was “inactive”.
For `Cc1ccc(S(=O)(=O)N[C@@H](CCCCN)C(=O)CCl)cc1`, the Potency result in assay [1], in assay [2] and in assay [4] was “inactive” each time. The Potency in [7] was 12.7 µM (active).
In the case of `N#Cc1nc(-c2cccc3ccccc23)oc1NCc1ccccc1`, the Potency in assay [2] was 2.52 µM (active); in [8], 7.12 µM (active). For the same molecule, in [6], the Potency result is “inactive”.
On to `N#Cc1c(-c2cc(F)cc(-c3no[n+]([O-])c3C#N)c2)no[n+]1[O-]`, for which the results for the Potency in assay [1], in assay [7] and in [8] were 0.357 µM (active), 1.59 µM (active) and 11.3 µM (active), respectively.
As for `CN(Cc1ccccc1)C[C@H]1CN2CC[C@H]1C[C@@H]2CNC(=O)c1ccc(C(F)(F)F)cc1`, in [1], the Potency entry is “inactive”.
For the molecule `N#Cc1c(-c2ccc([N+](=O)[O-])o2)no[n+]1[O-]`, the Potency in assay [1] is 2.82 µM (active); in assay [2] it was 10.1 µM (active); in assay [3], 3.16 µM (active); in assay [4] it was 7.94 µM (active); in assay [7] it was 15.8 µM (active); in [8] it was 2.25 µM (active).
As for `COc1ccc(-c2nc(CS(=O)CC(=O)N3CCC4(CC3)OCCO4)c(C)o2)cc1` (centres undefined), the Potency entry in assay [2] was “inactive”.
On to `CN1CCN(c2cnc3c(O)ccc(C(=O)O)c3c2)CC1`, for which the Potency entry in assay [1], in assay [2], in assay [3] and in assay [6] was “inactive” in each case. The Potency in assay [4] was 12.7 µM (active).
Turning to `CC1=C(C)C(=O)C(CC[C@](C)(O)CCC[C@H](C)CCC[C@H](C)CCCC(C)C)=C(C)C1=O`, the Potency result in [2], in assay [3] and in [8] was “inactive” each time. Further, the Potency is 10.1 µM (active) in [4] and 4.49 µM (active) in assay [7].
In the case of `CCCCCn1c(C)c(C(=O)c2ccc(OC)c3ccccc23)c2ccccc21`, in assay [2], the Potency entry was “inactive”.
Take `Cc1cccc(C)c1OP(=O)(OCc1c(-c2ccccc2)no[n+]1[O-])Oc1c(C)cccc1C`: the Potency in assay [1] is 1.12 µM (active); in [2], 5.04 µM (active); in [4], 12.7 µM (active); in [7], 12.7 µM (active). Besides, in assay [6], the Potency result was “inactive”.
On to `CC(=O)N(C)CC#CCN1CCC(O)CC1`, for which the Potency result in assay [2] is “inactive”.
As for `CCOc1ccc(CCNC(=O)c2cc3ncccc3n2Cc2cccc(C)n2)cc1OCC`, the Potency result in assay [1], in [2], in [3], in assay [7] and in assay [6] was “inactive” in each case.
Turning to `CCOc1ccc(CCNC(=O)c2cc3cnccc3n2Cc2cccc(C)n2)cc1OCC`, the Potency result in [1], in assay [3], in assay [6] and in assay [8] was “inactive” throughout.
`CN1C(=O)CCS(=O)(=O)C1c1ccc(Cl)cc1` (centres undefined): the Potency entry in [9], in [5], in assay [16], in [13], in assay [14] and in assay [15] was “inactive” throughout. Also, in assay [10], the viability is 123%.
With `CCc1nn2c(=O)cc(C3=CCNCC3)nc2s1`, the Potency entry in [2] was “inactive”.
Turning to `CC(=O)OCC1=C(C(=O)O)N2C(=O)C(NC(=O)CCCC(N)C(=O)O)C2SC1` (centres undefined), the Potency result in assay [1] and in assay [4] was “inactive” throughout.
Regarding `CC(=O)c1ccc(N=[N+]=[N-])cc1`, the Potency in [2] is 8.96 µM (active).
Consider `CO[C@@H]1C[C@H](O[C@H]2CC[C@]3(C)C4CC[C@]5(C)[C@@H](C6=CC(=O)OC6)[C@@H](OC(C)=O)C[C@]5(O)C4CC[C@@H]3C2)OC(C)[C@H]1O` (some centres undefined), for which, in assay [2], the Potency entry was “inactive”.
For the molecule `CN=C(NS(=O)(=O)c1ccc(Cl)cc1)N1C[C@H](c2ccccc2)C(c2ccc(Cl)cc2)=N1`, the Potency entry in [3], in assay [5] and in assay [6] was “inactive” each time.
As for `CC(=O)OCC(N)C(=O)c1ccccc1` (centres undefined), the Potency result in [3] is “inactive”.
Consider `N#Cc1ccc(NC(=O)Nc2nnc(-c3ccncc3)s2)cc1C(F)(F)F`, for which the Potency result in [3] and in assay [6] was “inactive” throughout.
With `COc1ccc(C(C)(C)C)cc1CN[C@H]1C2CCN(CC2)[C@H]1C(c1ccccc1)c1ccccc1`, the Potency result in [3], in assay [5] and in assay [6] was “inactive” each time.
As for `COC1CC(O[C@H]2CC[C@@]3(C)C(CCC4C3CC[C@]3(C)C(C5=CC(=O)OC5)CCC43O)C2)OC(C)C1OC1OC(COC2OC(CO)C(O)C(O)C2O)C(O)C(O)C1O` (some centres undefined), the Potency result in assay [3] and in [6] was “inactive” each time.
For `C[C@H]1O[C@@H](O[C@H]2CC[C@]3(CO)C4CC[C@]5(C)[C@@H](C6=CC(=O)OC6)CC[C@]5(O)[C@@H]4CC[C@H]3C2)[C@H](O)[C@H](O)[C@@H]1O[C@@H]1O[C@H](CO)[C@@H](O)[C@H](O)[C@H]1O` (some centres undefined), the Potency entry in [3], in [7], in assay [6] and in assay [8] was “inactive” each time.
